Consider 15 molecules from PubChem BioAssay (NCATS).

Records with an inconclusive call do not appear. Calls of active or inactive are those of the source. Unless noted, the call rests on the fitted dose curve; in most records, active means well fitted curve in the direction sought with a large enough effect; inconclusive means small, poorly fitted or top-dose-only effect, or another doubt; inactive means no such curve, though single readings can be large; an effect the other way counts as inactive or inconclusive. *1 amine or outer side, *2 acyl side, *3 side chain or, on linkers, in order; H or OH if unused. Where a SMILES comes first, the peptide text is derived from it. Bridges are numbered along the chain shown (N, C = ends). Roman numbers before positions name the chains, in order. [ ]: non-standard residue; d: D form. ξ: configuration not given here. Actinocin(9to1) = Cc1c2oc3c(C)ccc(C(=O)[*:1])c3nc-2c(C(=O)[*:2])c(N)c1=O; ξNMeV = CNC(C(=O)O)C(C)C; ξV = CC(C)C(N)C(=O)O; Sar = CNCC(=O)O

The nature of the first test: Cytotoxicity counterscreen for NFkB agonists and antagonists (AID 624476).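 Further: cells exposed to compound for 48 hours.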 Further: potency means the concentration at half of the fitted maximal effect. On activity change, negative = cytotoxicity: on the % scale 0 is the no-effect control and ±100 the full control effect. The settings on record: NFkB reporter cell line viability counterscreen; series mostly up to 46.1 µM; activity change, negative = cytotoxicity: at the top concentration.
On to `Cc1nnc(C(C)C)n1C1CC2CCC(C1)N2CC[C@H](NC(=O)C1CCC(F)(F)CC1)c1ccccc1` (some centres not stated), for which the “activity change, negative = cytotoxicity” value is 0.091% (inactive).
Still for that read-out and setting: with `CN(NC(=O)CC(=O)NN(C)C(=S)c1ccccc1)C(=S)c1ccccc1` the figure was 1.35% (inactive); with `C[C@@H]1CCN(C(=O)CC#N)C[C@@H]1N(C)c1ncnc2[nH]ccc12`, 0.549% (inactive); with `CC(NC(=O)Cc1cc(F)cc(F)c1)C(=O)NC(C(=O)OC(C)(C)C)c1ccccc1` (configuration not stated), 1.42% (inactive).
`NC(=O)Nc1cc(-c2ccc(CN3CCOCC3)c(F)c2)sc1C(=O)N[C@H]1CCCNC1`: the Potency is 0.59 µM (active).
On the same count and under the same terms, the same measure for `Cc1c2oc3c(C)ccc(C(=O)N[C@@H]4C(=O)NC(C(C)C)C(=O)N5CCC[C@H]5C(=O)N(C)CC(=O)N(C)C(C(C)C)C(=O)O[C@@H]4C)c3nc-2c(C(=O)N[C@@H]2C(=O)NC(C(C)C)C(=O)N3CCC[C@H]3C(=O)N(C)CC(=O)N(C)C(C(C)C)C(=O)O[C@@H]2C)c(N)c1=O` (some centres not stated) (I: T[ξV]P[Sar][ξNMeV] / II: T[ξV]P[Sar][ξNMeV]; ester I:1-I:C, II:1-II:C; linker I:N-II:N via Actinocin(9to1)): 0.0013 µM (active).
For the molecule `CCC1(Cc2ccc(N)cc2)CCC(=O)NC1=O` (configuration not stated), the “activity change, negative = cytotoxicity” value was -26.7% [at 92.2 µM] (inactive).
Still for that read-out and setting: the same measure for `O=C(O)CC/C=C\CC[C@H]1[C@@H](N2CCCCC2)[C@@H](O)C[C@@H]1OCc1ccc(-c2ccccc2)cc1`: 1.23% (inactive); for `CCCCCCCCCCCCCCCCCCOP(=O)([O-])OC1CC[N+](C)(C)CC1`: 7.69% [at 29.8 µM] (inactive); for `CCC1(O)CC2CN(CCc3c([nH]c4ccccc34)[C@@](C(=O)OC)(c3cc4c(cc3OC)N(C=O)[C@H]3[C@](O)(C(=O)OC)[C@H](OC(C)=O)[C@]5(CC)C=CCN6CC[C@]43[C@@H]65)C2)C1` (some centres not stated): 15.3% (inactive).
As for `CCOc1cc2ncc(C#N)c(Nc3ccc(OCc4ccccn4)c(Cl)c3)c2cc1NC(=O)/C=C/CN(C)C`, the Potency was 37.2 µM (active).

A short description of the next test: qHTS Assay for Identification of Small Molecule Agonists for NFkB Signaling Pathway. (AID 624478).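 Further: compounds tested together with TNF alpha at its EC50 of 10 pM; 0% is about no effect.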 The settings on record: NFkB pathway reporter cell assay, agonist mode, cells co-stimulated with 10 pM TNF alpha; series mostly up to 46.1 µM; activation: at the top concentration. In short, it runs like this:
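Cells carrying an NFkB response element-driven beta-lactamase gene are co-treated with compound and 10 pM TNF alpha for 5 h, and reporter activity is then read as 460 and 530 nm fluorescence.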
On the technique in general: Quantitative high-throughput screening tests each substance at several concentrations.
With `Cc1nnc(C(C)C)n1C1CC2CCC(C1)N2CC[C@H](NC(=O)C1CCC(F)(F)CC1)c1ccccc1` (some centres not stated), the “activation” value was -0.442% (inactive).
With `CN(NC(=O)CC(=O)NN(C)C(=S)c1ccccc1)C(=S)c1ccccc1`, the “activation” value is -0.427% (inactive).
On to `O=c1cc(C2=CC=CC3Sc4ccccc4SC23)oc(N2CCOCC2)c1` (configuration not stated), for which the “activation” value was -0.8% (inactive).
Same read-out and setting: the same measure for `C[C@@H]1CCN(C(=O)CC#N)C[C@@H]1N(C)c1ncnc2[nH]ccc12`: -0.289% (inactive); for `CC(NC(=O)Cc1cc(F)cc(F)c1)C(=O)NC(C(=O)OC(C)(C)C)c1ccccc1` (configuration not stated): 0.64% (inactive); for `CC[C@@H](C(=O)O)C1CC[C@H](C)C([C@@H](C)[C@H](O)[C@H](C)C(=O)[C@H](CC)C2O[C@]3(C=C[C@@H](O)[C@]4(CC[C@@](C)(C5CC[C@](O)(CC)[C@H](C)O5)O4)O3)[C@H](C)C[C@@H]2C)O1` (some centres not stated): -0.859% (inactive).
With `NC(=O)Nc1cc(-c2ccc(CN3CCOCC3)c(F)c2)sc1C(=O)N[C@H]1CCCNC1`, the “activation” value is 5.4% (inactive).
For the molecule `CNC1CCN(C(Cc2cccc(-c3ccncc3)c2)C(=O)c2sc3c(F)ccc(F)c3c2Cl)CC1` (configuration not stated), the “activation” value was 5.01% (inactive).
Still for that read-out and setting: the same measure for `Cc1c2oc3c(C)ccc(C(=O)N[C@@H]4C(=O)NC(C(C)C)C(=O)N5CCC[C@H]5C(=O)N(C)CC(=O)N(C)C(C(C)C)C(=O)O[C@@H]4C)c3nc-2c(C(=O)N[C@@H]2C(=O)NC(C(C)C)C(=O)N3CCC[C@H]3C(=O)N(C)CC(=O)N(C)C(C(C)C)C(=O)O[C@@H]2C)c(N)c1=O` (some centres not stated) (I: T[ξV]P[Sar][ξNMeV] / II: T[ξV]P[Sar][ξNMeV]; ester I:1-I:C, II:1-II:C; linker I:N-II:N via Actinocin(9to1)): 0.338% (inactive); for `COC(=O)C1=C(C)NC(C)=C(C(=O)OCCCN2CCC(c3ccccc3)(c3ccccc3)CC2)[C@H]1c1cccc([N+](=O)[O-])c1`: 1.52% (inactive).
Same read-out and setting: the same measure for `O=C(O)CC/C=C\CC[C@H]1[C@@H](N2CCCCC2)[C@@H](O)C[C@@H]1OCc1ccc(-c2ccccc2)cc1`: -1.21% (inactive).
Still for that read-out and setting: the same measure for `CCCCCCCCCCCCCCCCCCOP(=O)([O-])OC1CC[N+](C)(C)CC1`: -1.28% [at 29.8 µM] (inactive); for `CCC1(O)CC2CN(CCc3c([nH]c4ccccc34)[C@@](C(=O)OC)(c3cc4c(cc3OC)N(C=O)[C@H]3[C@](O)(C(=O)OC)[C@H](OC(C)=O)[C@]5(CC)C=CCN6CC[C@]43[C@@H]65)C2)C1` (some centres not stated): -1.06% (inactive); for `CCOc1cc2ncc(C#N)c(Nc3ccc(OCc4ccccn4)c(Cl)c3)c2cc1NC(=O)/C=C/CN(C)C`: -0.214% (inactive).

A further test is described as follows: qHTS Assay for Identification of Small Molecule Antagonists for NFkB Signaling Pathway. (AID 624479; calls by dose curve; further: potency means the concentration at half of the fitted maximal effect; on activity change, negative = inhibition: on the % scale 0 is the no-effect control and ±100 the full control effect). As to conditions: NFkB pathway reporter cell assay, antagonist mode; series mostly up to 38.3 µM; activity change, negative = inhibition: at the top concentration.
For `Cc1nnc(C(C)C)n1C1CC2CCC(C1)N2CC[C@H](NC(=O)C1CCC(F)(F)CC1)c1ccccc1` (some centres not stated), the “activity change, negative = inhibition” value is -11.8% (inactive).
Same read-out and setting: with `CN(NC(=O)CC(=O)NN(C)C(=S)c1ccccc1)C(=S)c1ccccc1` the figure was -1.56% (inactive).
As to `CC(NC(=O)Cc1cc(F)cc(F)c1)C(=O)NC(C(=O)OC(C)(C)C)c1ccccc1` (configuration not stated), the “activity change, negative = inhibition” value is -1.7% (inactive).
Take `NC(=O)Nc1cc(-c2ccc(CN3CCOCC3)c(F)c2)sc1C(=O)N[C@H]1CCCNC1`: the Potency is 4.73 µM (active).
For `CNC1CCN(C(Cc2cccc(-c3ccncc3)c2)C(=O)c2sc3c(F)ccc(F)c3c2Cl)CC1` (configuration not stated), the “activity change, negative = inhibition” value is -28.9% (inactive).
In the case of `Cc1c2oc3c(C)ccc(C(=O)N[C@@H]4C(=O)NC(C(C)C)C(=O)N5CCC[C@H]5C(=O)N(C)CC(=O)N(C)C(C(C)C)C(=O)O[C@@H]4C)c3nc-2c(C(=O)N[C@@H]2C(=O)NC(C(C)C)C(=O)N3CCC[C@H]3C(=O)N(C)CC(=O)N(C)C(C(C)C)C(=O)O[C@@H]2C)c(N)c1=O` (some centres not stated) (I: T[ξV]P[Sar][ξNMeV] / II: T[ξV]P[Sar][ξNMeV]; ester I:1-I:C, II:1-II:C; linker I:N-II:N via Actinocin(9to1)), the Potency was 0.0119 µM (active).
Still for that read-out and setting: the same measure for `COC(=O)C1=C(C)NC(C)=C(C(=O)OCCCN2CCC(c3ccccc3)(c3ccccc3)CC2)[C@H]1c1cccc([N+](=O)[O-])c1`: 23.7 µM (active).
For the molecule `CCC1(Cc2ccc(N)cc2)CCC(=O)NC1=O` (configuration not stated), the “activity change, negative = inhibition” value was -10% [at 76.6 µM] (inactive).
Still for that read-out and setting: the same measure for `O=C(O)CC/C=C\CC[C@H]1[C@@H](N2CCCCC2)[C@@H](O)C[C@@H]1OCc1ccc(-c2ccccc2)cc1`: -11.5% (inactive); for `CCCCCCCCCCCCCCCCCCOP(=O)([O-])OC1CC[N+](C)(C)CC1`: -4.96% [at 24.7 µM] (inactive).
Same read-out and setting: the same measure for `CCC1(O)CC2CN(CCc3c([nH]c4ccccc34)[C@@](C(=O)OC)(c3cc4c(cc3OC)N(C=O)[C@H]3[C@](O)(C(=O)OC)[C@H](OC(C)=O)[C@]5(CC)C=CCN6CC[C@]43[C@@H]65)C2)C1` (some centres not stated): -24.4% (inactive).
Consider `CCOc1cc2ncc(C#N)c(Nc3ccc(OCc4ccccn4)c(Cl)c3)c2cc1NC(=O)/C=C/CN(C)C`, for which the Potency is 7.49 µM (active).
